According to PubChem BioAssay AID504810 (National Center for Advancing Translational Sciences (NCATS), 2011):
The campaign covered roughly 330,000 compounds. About 670 (0.2%) were called active. Only a selection was taken, and actives are over-represented in it overall. Values without a mark were called inactive.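 Rule for the calls: active = activity change below a set negative limit, meaning inhibition stronger than a set level (cut at about -70% in these data); inconclusive = activity change between two set negative limits; inactive = the rest.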

target: Thyrotropin receptor (Homo sapiens) (UniProt P16473); assay: Antagonists of the Thyroid Stimulating Hormone Receptor: HTS campaign; conditions: TSHR-expressing cells, TSH-stimulated cAMP HTRF, 2 h; at 11.5 µM; active compounds read low
Sequence (P16473 whole entry, looked up): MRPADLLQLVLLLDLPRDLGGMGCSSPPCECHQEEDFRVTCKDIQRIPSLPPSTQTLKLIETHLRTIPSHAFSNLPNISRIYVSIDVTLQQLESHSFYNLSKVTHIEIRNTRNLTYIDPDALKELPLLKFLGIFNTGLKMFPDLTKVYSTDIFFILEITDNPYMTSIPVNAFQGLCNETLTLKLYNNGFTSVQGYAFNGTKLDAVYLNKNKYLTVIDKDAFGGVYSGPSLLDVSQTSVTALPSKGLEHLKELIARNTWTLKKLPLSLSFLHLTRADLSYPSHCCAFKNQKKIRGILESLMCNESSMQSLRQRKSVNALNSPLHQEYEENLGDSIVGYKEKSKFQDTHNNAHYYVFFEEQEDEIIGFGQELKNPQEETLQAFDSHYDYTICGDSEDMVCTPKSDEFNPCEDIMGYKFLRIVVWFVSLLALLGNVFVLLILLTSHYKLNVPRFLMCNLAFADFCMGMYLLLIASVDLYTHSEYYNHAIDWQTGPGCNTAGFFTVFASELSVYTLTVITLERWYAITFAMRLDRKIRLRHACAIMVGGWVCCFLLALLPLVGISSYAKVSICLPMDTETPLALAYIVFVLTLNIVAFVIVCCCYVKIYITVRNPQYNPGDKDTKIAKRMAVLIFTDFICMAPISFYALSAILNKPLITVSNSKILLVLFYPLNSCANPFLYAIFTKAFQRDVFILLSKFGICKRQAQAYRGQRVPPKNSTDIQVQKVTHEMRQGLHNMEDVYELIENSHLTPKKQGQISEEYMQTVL
Outline: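 TSHR-expressing cells were treated with compounds, then stimulated with TSH at EC80 (4nM final) for 2 hours at 37 deg C. Cellular cAMP was measured by HTRF competition between lysate cAMP and cAMP-d2 for a cryptate-labelled anti-cAMP antibody.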
% is set by controls: 0 for no effect and ±100 for the full control effect.

SMILES	activity change, negative = inhibition
CCCn1c(=O)c2[nH]c(-c3ccc(OCC(=O)NCCN)cc3)nc2n(CCC)c1=O	26.4%
Cc1cc(C#N)c(SCC(N)=O)nc1-c1ccc(F)cc1	-75.8% (active)
CC/C(=N/Nc1ccccc1)c1cnnc(SC)n1	-5.85%
CCC1SC2=NCCN2C1(O)c1ccc(Cl)cc1 (stereo unspecified)	6.43%
CC(NC(=O)Cn1cc(C(F)(F)F)cc(Cl)c1=O)c1ccccc1 (stereo unspecified)	7.91%
Cc1cc(NC(=O)CN2C(=O)NC(C)(CCc3ccccc3)C2=O)no1 (stereo unspecified)	10.4%
CCN(c1ccccc1)S(=O)(=O)c1cc(C(=O)NCc2ccccn2)ccc1C	0.209%
COc1ccc(/C=C/C(=O)OCC(=O)NC2CCCCCC2)cc1OC	-8.81%
Fc1ccc(-n2c(Cc3ccccc3)nnc2SCc2nc(-c3ccc(Cl)cc3)no2)cc1	7.8%
CC(Oc1ccccc1)C(=O)NN1Cc2ccccc2C1=N (stereo unspecified)	8.16%
CN(c1ccccc1)S(=O)(=O)c1cc(C(=O)OCC(=O)N2CCN(C(=O)c3ccco3)CC2)ccc1Cl	-10.1%
Cc1ccnc(NS(=O)(=O)c2ccc(NC(=O)c3oc4ccc(F)cc4c3C)cc2)n1	4.87%
Cc1ccc(C)c(N(CC(=O)NCc2ccco2)C(=O)CCC(=O)Nc2ccccn2)c1	0.465%
CN(C)c1ccc(S(=O)(=O)NCC(=O)NCC2CCCCC2)cc1[N+](=O)[O-]	6.75%
Oc1c(Cl)cc(Cl)c(Cl)c1Cc1c(O)c(Cl)cc(Cl)c1Cl	-103% (active)
CC1CCCCC1NC(=O)CO/N=C/c1ccc(OC(F)F)cc1 (stereo unspecified)	-11.3%
Cc1ccc(N(CCC(=O)O)S(=O)(=O)c2cccc(C(F)(F)F)c2)cc1	22.4%
CCOCCCNC(=O)C(NC(=O)c1ccc(=O)[nH]c1)c1ccc(Cl)cc1 (stereo unspecified)	-71.3% (active)
CC(CCc1ccccc1)NCC(O)c1cccc([N+](=O)[O-])c1 (stereo unspecified)	9.45%
CCOc1ccc(/C=N/OCC(=O)NCc2cccs2)cc1	-4.83%
CC(=O)Oc1ccccc1C(=O)Nc1ncc([N+](=O)[O-])s1	-80.5% (active)

SMILES	activity change, negative = inhibition
CCOc1ccc(NC(=O)c2ccccc2NS(C)(=O)=O)cc1	5.45%
Cc1nc2nc(CSc3nc4ccccc4s3)cc(=O)n2[nH]1	-15%
CCC(C)NC(=O)C1CCC(=O)N1Cc1ccc(C)cc1 (stereo unspecified)	1.98%
CCCCN(C(=O)c1ccc2ccccc2c1)c1c(N)n(CCCC)c(=O)[nH]c1=O	-8.5%
O=C(CC(O)(C(F)(F)F)C(F)(F)F)Nc1ccc(Cl)c(Cl)c1	-74.6% (active)
CCCC1(C(=O)OC)NC(c2ccco2)C2C(=O)N(C)C(=O)C21 (stereo unspecified)	-3.19%
Nc1ccc(Nc2cc(O)c3ncccc3c2)cc1	-16%
CCN1C(=S)N[C@@H](c2cccc(C(F)(F)F)c2)C(C(=O)OC)=C1C	0.624%
NC(=O)C1CCN(c2nc(-c3cccc(F)c3)cs2)CC1	-7.85%
COc1ccc(CCNC2=CC(=O)CC(C)(C)C2)cc1	-4.33%
Cc1cc2occ(CC(=O)NNC(=O)c3ccccc3F)c2cc1C	3.48%
Cc1cc(C)c(C#N)c(SCC(=O)Nc2ccccc2)n1	1.53%
O=C(CN1C(=O)CSC1=O)N1CCCC(Nc2ccc(F)cc2)C1 (stereo unspecified)	-1.23%
CSc1nnc(-c2ccc(C(F)(F)F)cn2)o1	7.33%
NC(=O)C1(N2CCCCC2)CCN(C(=S)Nc2ccc(Cl)cc2)CC1	25.4%
CCN(CC(=O)Nc1ccc(NC(C)=O)cc1)C(=O)C1CC(=O)N(Cc2ccc(C)cc2)C1 (stereo unspecified)	0.752%
Cc1nc2ccccc2c(=O)n1NC(=O)c1ccc(Cl)c([N+](=O)[O-])c1	-24.1%
COc1cc([N+](=O)[O-])cc([N+](=O)[O-])c1NC(=O)N1CCOCC1	-0.913%
Cc1cc(C(=O)NC2CCCc3c2cnn3-c2cccc(C)c2C)c(C)o1 (stereo unspecified)	-79.3% (active)
O=C1NC2(CCCCCC2)C(=O)N1CCS(=O)(=O)Oc1ccccc1	-2.81%
